# This is a sample that favours compounds with a hit; in the whole collection about 21% have one here.
# CHX counter – Cycloheximide Counterscreen for Small Molecule Inhibitors of Shiga Toxin | cell reporter, cycloheximide protein synthesis inhibition counterscreen | max response, % | actives 12% (n = 300,000) | AID 2314, 2010; in the data active = max response mostly above about 13%, no sharp cut-off; inactive = mostly below about 14%; note: read at 38.3 µM for the half of the compounds with a filed dose; 0% is about no effect
# Shiga inhibitor – A qHTS for Small Molecule Inhibitors of Shiga Toxin; Vero cells, Shiga toxin protein synthesis inhibition reporter; inhibition, % at 38.7 µM; actives 9.2% (n = 290,000); in the data active = inhibition mostly above about 28%, no sharp cut-off; inactive = mostly below about 43%; note: 0% is about no effect
# SARS PLP yeast – qHTS of Yeast-based Assay for SARS-CoV PLP; AID 485353, 2010; S. cerevisiae expressing SARS-CoV PLpro, growth rescue; actives 0.19% (n = 330,000); Potency, µM (doses to about 32.9 µM), for the others: at the highest dose activity, positive = growth rescue, most hits filed as activators; calls by dose curve; note: potency is the fitted concentration of half-maximal effect; 0% is about no effect; nearly all actives have a fitted effect of over 55% in size
# Pf growth 48h – Primary qHTS for delayed death inhibitors of the malarial parasite plastid, 48 hour incubation | P. falciparum luciferase growth in erythrocytes, 48 h | Potency, µM (top dose mostly 28.7 µM), without a hit: at the highest dose activity change, negative = inhibition, most hits filed as inhibitors | actives 5.9% (n = 310,000); note: potency is the fitted concentration of half-maximal effect; % is set by controls: 0 for no effect and ±100 for the full control effect
#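 Firefly luciferase activity from engineered P. falciparum reports growth; inhibitors lower the luminescent signal. Cultures contained 2% hematocrit erythrocytes at 0.1% final parasitemia.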
# NS1 inh – qHTS Assay for Inhibitors of Influenza NS1 Protein Function. Potency, µM (doses to about 46.1 µM), inactives show at the top dose activity, positive = more growth. actives 0.4% (n = 270,000). AID 2326, 2010; calls by dose curve; note: potency is the fitted concentration of half-maximal effect; actives are rising curves; nearly all actives have a fitted effect of over 50% in size
#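 S. cerevisiae expressing influenza A NS1, grown in glucose, washed, then diluted 1:100 into pH 6.0 -URA galactose medium with 23 nl compound. Growth recovery read as OD600; NS1-free strain serves as control.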
# Pf growth 96h – Primary qHTS for delayed death inhibitors of the malarial parasite plastid, 96 hour incubation. actives 6.9% (n = 320,000). Potency, µM (highest dose often 28.7 µM), without a hit: at the top dose activity change, negative = inhibition, most hits filed as inhibitors. P. falciparum luciferase reporter growth, 96 h. AID 504834, 2011; note: potency is the fitted concentration of half-maximal effect; % is set by controls: 0 for no effect and ±100 for the full control effect
#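 Erythrocytes infected with luciferase-expressing P. falciparum were dispensed at 2% hematocrit and 0.05% parasitemia (final), then incubated with compounds 96 hours at 37 C in 5% CO2. Luminescence after detection reagent addition reported growth.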
# Starred values were filed as active, the others as inactive; i = inactive; ? = inconclusive; nt = not tested or not shown. Unless noted, calls come from the whole dose curve; as a rule, active = well fitted inhibition curve with a large enough effect; inconclusive = small, poorly fitted or top-dose-only effect, or another doubt; inactive = no such curve, though single readings can be large or run the other way.
SMILES,CHX counter,Shiga inhibitor,SARS PLP yeast,Pf growth 48h,NS1 inh,Pf growth 96h
O=C(Nc1ccc2c(c1)OCCO2)c1ccc(S(=O)(=O)N2CCCCC2)cc1,33.1*,64.1,5.9%,?,-3.2%,-9.0%
COc1ccc(/C=C/C(=O)c2ccc(OC)cc2OC)cc1,37.2*,47.7*,-4.6%,3.01µM*,-7.8%,1.69µM*
CCCNc1nc(Cl)nc(NC(C)(C)C)n1,12.8,27.1,-1.5%,4.9%,nt,?
Cc1occc1C(=O)N/N=C/c1cccc2ccccc12,44.4*,87.3*,-6.6%,36.7%,-31.2%,?
CN(CC(=O)Nc1ccc(F)cc1[N+](=O)[O-])Cc1ccccc1,16.3,25.0,2.1%,25.5%,-7.2%,16.0%
Cc1cccc(C(=O)Nc2nnc(SCC(=O)Nc3ccc4c(c3)oc3ccccc34)s2)c1,-4.3,15.3,14.0%,46.2%,1.9%,10.4%
CC(Nc1ccnc2cc(Cl)ccc12)c1ccc(S(N)(=O)=O)cc1 (stereo unspecified),5.7,-14.5,15.0%,1.85µM*,-0.8%,2.33µM*
O=C(COC(=O)COc1ccc(Br)cc1)NCC1CCCO1 (stereo unspecified),nt,nt,-5.3%,nt,nt,nt
c1cnc2c(OCc3nc4ccccc4[nH]3)cccc2c1,61.8*,77.8*,-18.9%,53.2%,-38.3%,8.28µM*
CC(C)C(=O)Nc1c(C(=O)N2CCN(c3ncccn3)CC2)oc2ccccc12,2.9,32.4,7.5%,?,-7.0%,11.1%
COC(=O)c1ccccc1NC(=O)c1ccc2nccnc2c1,6.4,-2.3,-1.4%,-28.4%,nt,?
CN1CCN(S(=O)(=O)c2cccc(C(=O)NCc3ccc(Cl)cc3)c2)CC1,-1.2,-4.7,-1.4%,15.6%,nt,12.7%
CC1=CCn2c(=O)c3ccccc3c(=O)n2C1,10.8,13.5,-3.1%,18.8%,-6.8%,74.3%
CCOC(=O)CNC(=O)c1ccc(SCC)cc1,36.8*,83.2*,0.2%,39.1%,-0.7%,32.2%
O=C(Nc1ccc(C(=O)N2CCOCC2)cc1)c1cc(-c2cccnc2)nc2ccc(Cl)cc12,-4.0,1.3,0.8%,?,0.4%,-5.0%
O=C(CSc1nc2[nH]ncc2c(=O)n1-c1ccccc1)NCCc1ccccc1,6.5,5.9,4.7%,3.0%,nt,-0.4%
Cc1ccc(NS(=O)(=O)c2cc(NC(=O)C(C)Oc3ccccc3)ccc2C)c(C)c1 (stereo unspecified),-1.3,7.3,-4.5%,?,?,?
CC(C)(C)C(=O)Nc1nc2cc3c(cc2s1)OCO3,37.0*,70.6*,1.3%,134.7%,2.6%,170.2%
CCCNC(=O)CSCc1nc(-c2ccc(SC)cc2)oc1C,25.8*,34.7,3.1%,-3.8%,nt,?
O=C(O)C1c2ccccc2C(=O)N(Cc2ccc(F)cc2)C1c1ccncc1 (stereo unspecified),1.3,-3.9,-0.5%,-5.5%,-0.7%,0.0%
Clc1cc(Cl)c2nc(N3CCCCC3)sc2c1,34.5*,72.5*,0.0%,125.9%,-5.3%,-0.3%
CC(Oc1ccc(Cl)cc1Cl)C(=O)Nc1cccc(O)c1 (stereo unspecified),30.8*,43.0,-5.1%,0.0%,-52.7%,?
N#C/C(C(=O)NCc1ccco1)=C1/SC(Cc2ccc(Cl)cc2)C(=O)N1c1ccccc1 (stereo unspecified),18.2*,-25.7,4.6%,-20.6%,26.1%,-31.4%
O=C(COc1ccccc1C(=O)O)Nc1nc2ccc([N+](=O)[O-])cc2s1,9.0,13.7,-0.6%,33.1%,2.7%,21.2%
Cc1nc2ccccc2c(=O)n1/N=C/c1ccc(N(C)C)cc1,26.1*,27.3,-3.9%,45.5%,-104.2%,22.7%
SMILES,CHX counter,Shiga inhibitor,SARS PLP yeast,Pf growth 48h,NS1 inh,Pf growth 96h
COc1ccc(-c2nnn(CC(=O)c3ccc4c(c3)OCCO4)n2)cc1OC,16.1*,36.1,-8.3%,16.3%,-8.5%,28.7%
COc1ccc(-c2[nH]ncc2CN(CC2CCC(=O)N2)C(C)C)cc1F (stereo unspecified),-2.8,-4.6,0.8%,4.3%,2.2%,8.28µM*
COc1ccc(OC)c(NC2=NC3(CCCCC3)N=C(N)N2)c1,-3.0,-3.2,2.3%,?,1.0%,-17.3%
COC(=O)C(CCSC)NC(=O)Cn1ncc2c(=O)oc3ccccc3c21 (stereo unspecified),3.2,-17.0,4.1%,nt,-1.1%,11.7µM*
COc1ccc(CNC(=O)C2CCN(C(=O)[C@@H](CC(C)C)NC(=O)OC(C)(C)C)CC2)cc1,0.7,1.0,-2.9%,9.28µM*,-5.5%,-15.6%
COCCNC(=O)CN(C)S(=O)(=O)c1ccc(Br)cc1,-4.6,-9.1,27.7%,-0.3%,4.2%,?
CCC(C)NC(=O)CNC(=O)c1nn(-c2ccc(OC)cc2OC)c(=O)c2ccccc12 (stereo unspecified),8.4,-5.6,-0.4%,-4.8%,?,24.5%
CCC(=O)Nc1cccc(NC(=S)NC(=O)c2cccs2)c1,40.5*,110.0*,-3.7%,170.8%,3.7%,14.4%
O=C(CN1C(=O)C2CCCCC2C1=O)Nc1nccs1 (stereo unspecified),-5.4,-4.2,-1.1%,26.1%,nt,91.6%
Cc1ccc(C)c(OCc2cc(C(=O)N3CCNC(=O)C3)no2)c1,15.4,6.8,1.4%,-3.2%,9.4%,23.7%
CN(C)c1ccccc1C(=O)N1CCCC(Nc2ccc(F)cc2)C1 (stereo unspecified),-1.4,-13.5,1.9%,-9.5%,-3.7%,13.1µM*
O=C(Cc1ccc(-c2ccccc2)cc1)Nc1ccccn1,39.8*,88.2*,-2.7%,29.7%,-30.6%,42.3%
COc1ccc(CNC(=O)c2ccc(C)cc2)cc1,23.8,39.2*,nt,nt,nt,nt
CCCn1c(N2CCN(CC(=O)c3c(C)n(C)c4ccc(OC)cc34)CC2)nc2c1c(=O)[nH]c(=O)n2C,-1.8,-16.0,-6.3%,?,-11.1%,2.08µM*
O=S(=O)(N1CCOCC1)N1CCCN(S(=O)(=O)N2CCOCC2)CC1,-1.1,11.5,1.1%,-7.7%,0.1%,28.5%
O=C(CN(C(=O)CCC(=O)Nc1ccccn1)c1ccc2c(c1)OCO2)NCc1ccc(F)cc1,-6.1,-2.7,1.9%,?,-7.4%,3.8%
CCCCCCC1NC(C(=O)O)CS1 (stereo unspecified),-4.9,8.6,0.0%,18.6%,6.2%,23.2%
O=C(Cc1ccccc1[N+](=O)[O-])NCCSCc1c(F)cccc1Cl,40.4*,40.4,0.3%,-9.1%,-1.3%,-3.8%
COc1ccccc1C1c2c(C)nn(-c3ccccc3)c2NC(=O)C1NC(=O)c1ccccc1 (stereo unspecified),-2.5,5.2,-8.6%,?,-0.9%,?
Cc1nccc(-c2cc(-c3ccc(Cl)cc3Cl)no2)n1,36.0*,96.5*,0.4%,126.5%,-0.8%,344.9%
